The list is not random: actives were taken first. Their share in the collection is about 9.3%.
SMN2 splice enh: enhancers of SMN2 splice variant expression | HEK293 SMN2-luciferase splicing reporter, luminescence, 30-36 h | Potency, µM (doses to about 46.1 µM), for inactives: at the top dose activity change, positive = activation, hits mostly activators | 2.8% of 210,000 active; note: % of control where 0% means no effect; nearly all actives have a fitted effect of over 55% in size
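HEK293 cells carry an SMN2 minigene-luciferase reporter in which exon 7 inclusion puts luciferase in frame. Cells were seeded at 2000 cells/well, attached for 10-12 hours, then exposed to compounds for 30-36 hours at 37C before ONE-Glo luminescence.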
FLuc modulator: inhibits or activates purified firefly luciferase, miR-21 counter-screen. purified FLuc, Km substrates, luminescence inhibition. Potency, µM (highest dose often 57.5 µM), inactives show at the highest dose activity change, negative = inhibition, hits mostly inhibitors. 6.9% of 360,000 active;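 note: plate controls were vehicle for no effect and reference inhibitor for full effect; nearly all actives have a fitted effect of over 55% in size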
Target sequence (P08659 whole entry, looked up): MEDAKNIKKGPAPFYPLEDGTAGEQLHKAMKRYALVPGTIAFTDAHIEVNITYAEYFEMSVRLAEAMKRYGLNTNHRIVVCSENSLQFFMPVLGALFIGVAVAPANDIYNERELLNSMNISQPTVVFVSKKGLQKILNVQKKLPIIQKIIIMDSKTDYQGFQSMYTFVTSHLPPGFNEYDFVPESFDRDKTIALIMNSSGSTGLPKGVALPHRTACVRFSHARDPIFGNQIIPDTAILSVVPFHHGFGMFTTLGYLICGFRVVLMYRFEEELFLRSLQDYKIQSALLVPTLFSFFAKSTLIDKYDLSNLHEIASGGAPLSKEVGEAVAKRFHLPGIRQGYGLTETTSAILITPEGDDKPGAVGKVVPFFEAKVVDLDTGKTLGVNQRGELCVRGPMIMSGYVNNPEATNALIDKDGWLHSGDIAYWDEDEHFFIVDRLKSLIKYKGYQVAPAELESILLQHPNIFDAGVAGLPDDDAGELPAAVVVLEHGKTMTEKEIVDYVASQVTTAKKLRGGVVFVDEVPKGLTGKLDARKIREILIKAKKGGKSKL
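Purified P. pyralis luciferase, 10 nM final, with Km-level 10 uM D-luciferin and 10 uM ATP in 50 mM Tris acetate pH 7.5, 10 mM Mg acetate, 0.01% Tween-20, 0.05% BSA; 6-point qHTS titration about 60 µM downward; luminescence read.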
ELG1 genotox: genotoxicity induction in ELG1-luciferase HEK293T cells; Potency, µM (doses to about 46 µM), for inactives: top-dose activity change, positive = activation, usual class: activators; 1.3% of 330,000 active; HEK293T ELG1-luciferase reporter, luminescence, 16 h; note: % of control where 0% means no effect; nearly all actives have a fitted effect of over 60% in size
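HEK293T cells expressing luciferase-tagged ELG1 were treated with compound or DMSO for 16 hr at 37°C. Luciferase activity was then read after 30 min with ONE-Glo at room temperature; rising signal flags genetic stress.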
Rab9 promoter act: activates the Rab9 promoter. Huh7 Rab9 promoter-luciferase reporter, luminescence, 24 h. Potency, µM (series often up to 9.22 µM), inactives show at the top dose activation, negative = inhibition, most hits filed as activators. AID 485297. 2.8% of 320,000 active; note: % of control where 0% means no effect; nearly all actives have a fitted effect of over 60% in size
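Luminescence read-out: Huh7 cells stably expressing Rab9-luciferase, treated 24 h with compound at 37 °C, then lysed with luciferase reagent for 10 min at ambient before reading.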
NPC1 promoter act: activates the NPC1 promoter; Huh7 NPC1 promoter luciferase reporter, 24 h; Potency, µM (series often up to 9.22 µM), for the others: at the highest dose activation, hits mostly activators; 2.4% of 320,000 active; note: % of control where 0% means no effect; nearly all actives have a fitted effect of over 60% in size
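Readout is luciferase luminescence, reflecting NPC1 promoter activation in stably transfected Huh7 cells after 24 h compound exposure at 37 °C in reduced-serum medium with 10% FBS.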
ELG1 DNA repair: ELG1-dependent DNA repair inhibition | HEK293T ELG1-luciferase reporter, luminescence, 16 h; DNA damage induced by 5-fluorouridine | Potency, µM (top dose mostly 46.1 µM), for the others: at the highest dose activity change, negative = inhibition, most hits filed as inhibitors | AID 504467 | 2.3% of 330,000 active; note: % is set by controls: 0 for no effect and ±100 for the full control effect; nearly all actives have a fitted effect of over 55% in size
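Reporter activity after DNA damage by 5-fluorouridine is monitored. Compound-treated cells incubate 16 hr at 37 °C, then ONE-Glo is added for 30 min before luminescence reading.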
* marks the source's active call; other numbers are inactive results. Calls come from the whole dose curve; as a rule, active = well fitted curve in the direction sought with a large enough effect; inconclusive = small, poorly fitted or top-dose-only effect, or another doubt; inactive = no such curve, though single readings can be large; an effect the other way counts as inactive or inconclusive. Potency is the fitted concentration of half-maximal effect.

What do the screens show for `C=CCc1ccc(OCCCCOc2ccc(C(=O)O)cc2)c(OC)c1`?
SMN2 splice enh: 18%; FLuc modulator: 13µM*; ELG1 genotox: 0%; Rab9 promoter act: 2%; NPC1 promoter act: -4%; ELG1 DNA repair: -7%

What do the screens show for `CSc1ccccc1OCc1cc(C(=O)N(C)C(C)c2nc(C)cs2)no1` (centres undefined)?
FLuc modulator: -8%; ELG1 genotox: -8%; Rab9 promoter act: 3%; NPC1 promoter act: 4%; ELG1 DNA repair: -24%

Results for COc1ccc(Cc2nnc(SCc3ccc([N+](=O)[O-])cc3)o2)cc1 ?
SMN2 splice enh: -3%; FLuc modulator: -5%; ELG1 genotox: -18%; Rab9 promoter act: 1%; NPC1 promoter act: 2%; ELG1 DNA repair: 23µM*

Results for CC(=O)Oc1ccc2c(=O)c(-c3ccccc3)coc2c1 ?
SMN2 splice enh: 25µM*; FLuc modulator: 13µM*; ELG1 genotox: 0%; Rab9 promoter act: inconclusive; NPC1 promoter act: inconclusive; ELG1 DNA repair: inconclusive

Results for COc1ccc(N2CCN(C(CNC(=O)C(=O)NCc3ccc4c(c3)OCO4)c3ccco3)CC2)cc1 (centres undefined) ?
SMN2 splice enh: -64%; FLuc modulator: 1%; ELG1 genotox: -4%; Rab9 promoter act: -12%; NPC1 promoter act: -15%; ELG1 DNA repair: 7.3µM*

What do the screens show for `COC(=O)c1cccc([N+](=O)[O-])c1CN1CCCC(C(N)=O)C1` (centres undefined)?
SMN2 splice enh: -11%; FLuc modulator: -2%; ELG1 genotox: 2%; Rab9 promoter act: 2%; NPC1 promoter act: -1%; ELG1 DNA repair: 1%

What do the screens show for `Cc1ccc(CC(=O)NCc2ccc3c(c2)OCO3)cc1`?
SMN2 splice enh: 4%; FLuc modulator: inconclusive

How did CCN1CCN(S(=O)(=O)c2ccc(C(=O)Nc3sc4c(c3C(N)=O)CCN(CC)C4)cc2)CC1 do in these assays?
FLuc modulator: 1%; ELG1 genotox: -1%; Rab9 promoter act: -5%; NPC1 promoter act: 1%; ELG1 DNA repair: -12%

What do the screens show for `O=C(Nc1ccc2c(c1)OCCO2)c1c(F)cccc1F`?
SMN2 splice enh: 13µM*; FLuc modulator: 6µM*; ELG1 genotox: 3.3µM*; Rab9 promoter act: 3.2µM*; NPC1 promoter act: 2.5µM*; ELG1 DNA repair: inconclusive

What do the screens show for `CN1C(=C2C(=O)OC(C)(C)OC2=O)Sc2ccccc21`?
SMN2 splice enh: 13%; FLuc modulator: 15µM*; ELG1 genotox: inconclusive; Rab9 promoter act: 2.5µM*; NPC1 promoter act: 3.5µM*; ELG1 DNA repair: inconclusive

How did Cc1cc(C)c2c(=O)n(CC(=O)Nc3cccc(F)c3)sc2n1 do in these assays?
FLuc modulator: 9.5µM*; ELG1 genotox: 3%; Rab9 promoter act: -2%; NPC1 promoter act: -3%; ELG1 DNA repair: inconclusive

How did O=C(c1ccc(F)cc1)C(CN1CCOCC1)c1ccccc1 (centres undefined) do in these assays?
SMN2 splice enh: -77%; FLuc modulator: 7%; ELG1 genotox: -3%; Rab9 promoter act: -29%; NPC1 promoter act: -13%; ELG1 DNA repair: inconclusive

What do the screens show for `O=C(NCc1nc2ccccc2[nH]1)C1CCCCC1`?
SMN2 splice enh: 2%; FLuc modulator: 4%; ELG1 genotox: 3%; Rab9 promoter act: -3%; NPC1 promoter act: 3%; ELG1 DNA repair: 6%

Results for CCOc1ccc(NC(=O)CSc2nnc(-c3ccco3)n2N)cc1 ?
FLuc modulator: -3%; ELG1 genotox: 0%; Rab9 promoter act: -8%; NPC1 promoter act: -6%; ELG1 DNA repair: 21%

How did Cc1ccc(S(=O)(=O)N(C)CC(=O)N2CCCCCCC2)cc1 do in these assays?
FLuc modulator: 1%; ELG1 genotox: 2%; Rab9 promoter act: 0%; NPC1 promoter act: -2%; ELG1 DNA repair: 14%

What do the screens show for `Cc1cccc(NC(=O)CCNC(=O)c2ccc(Br)cc2)c1`?
FLuc modulator: 13µM*; ELG1 genotox: inconclusive; Rab9 promoter act: inconclusive; NPC1 promoter act: 27%; ELG1 DNA repair: inconclusive
